The values below come from PubChem BioAssay (NCI).

This is part of a sample that, as a whole, favours compounds with a hit. Of some 83,000 tested, about 20% had one in any assay.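 For each line, cells grew in 96-well plates with the test compound present at a single concentration for 48 hours.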 Unmarked numbers belong to inactive results. Calls of active or inactive are those of the source. The calls were made as follows: active = growth percent below 10; inactive = the rest.

The test system of this experiment is HL-60(TB) leukemia. The experiment is described as follows: NCI-60 one-dose screen, 48 h (100 = growth as untreated, 0 = no growth, -100 = all killed). Particulars: 10 µM unless noted.
In the case of `CC(=O)c1cc2c(N)c(C(=O)Nc3cccc(F)c3C)sc2nc1C`, the growth was 57.1%.

As to `CC(=O)n1cc(-c2c[nH]c3ccccc23)c(-c2ccc(Cl)cc2)n1`, the growth was 135%.

Consider `O=C1Nc2cc(-c3ccc(NC(=O)c4ccccc4)cc3)ccc2/C1=C/c1ccc[nH]1`, for which the growth was 99.2%.

For `COc1cc2oc(-c3cccc(C(=O)Nc4ccc5c(c4)OCO5)c3)cc(=O)c2c(O)c1OC`, the growth was 94.3%.

For `O=C(Nc1ncc(Cc2ccccc2)s1)c1sc2ccccc2c1Cl`, the growth is -9.41% (active).

For `FC(F)(F)c1cccc(CNC2CCN(CCc3ccccc3)CC2)c1`, the growth was 46.2%.

On to `O=C(Oc1cccc2ccccc12)c1ccccc1C(=O)c1ccccc1`, for which the growth was -8.79% (active).

With `COC(=O)c1ccc2oc(NC(=O)c3ccc(N4CCOCC4)c([N+](=O)[O-])c3)nc2c1`, the growth was 96.7%.

For `CCN1C(=O)N(CC)C2C1NN=c1s/c(=C3\C(=O)Nc4ccccc43)c(=O)n12` (stereo not given), the growth was -25% (active).

As for `O=C(Nc1ccc(F)c(Cl)c1)Nc1ccc(Cl)c(Cl)c1`, the growth is 25%.

In the case of `O=c1[nH]c2ccc(Cl)cc2c2ccccc12`, the growth was 130%.

Consider `COC(=O)c1ccc(NC(=O)c2ccc(-c3cccc([N+](=O)[O-])c3)o2)cc1`, for which the growth was 101%.

Turning to `O=C(CCN1CCCC1)Nc1ccc2c(Nc3ccc(Br)cc3)c3ccccc3nc2c1`, the growth was -54.6% (active).

Regarding `NC(CO)(CO)c1ccccc1`, the growth was 119%.

With `CC1(C)CNC(=O)N1`, the growth is 101%.

Take `COc1ccc(Sc2[nH]c(C(C)=O)c3ccccc23)cc1`: the growth is 23.3%.

For `C#CCOc1cccc(-c2ncnc3cc(NC(=O)C=C)ccc23)c1`, the growth was 16.9%.

For the molecule `CNC(=O)c1cc(Oc2cccc3nc(Nc4ccc(Cl)c(F)c4)ccc23)ccn1`, the growth is 95%.

As to `COc1cc2c(cc1-c1c(C)noc1C)ncc1nc(C3CC3)n([C@H](C)COC(F)F)c12`, the growth was 31%.

For `CCN1C(=O)N(CC)C2Nn3c(s/c(=C4\C(=O)N(C5CCCC5)c5ccccc54)c3=O)=NC21` (stereo not given), the growth was 29.8%.

Take `O=C(/C(=C/c1ccccc1)CBr)c1ccccc1`: the growth is 9.09% (active).

With `C/C=C(/C)C(=O)O[C@@H]1CC(C)(C)CC2C34OC(=O)[C@@]21CC[C@@]3(C)[C@]1(C)CCC2C(C)(C)C(=O)CC[C@]2(C)C1C[C@@H]4O` (stereo not given in full), the growth is 6.92% (active).

With `Nc1c(C(=O)Nc2cccc(Br)c2)sc2nc3c(cc12)C(=O)CCC3`, the growth was 49.7%.

With `Cn1ccc(=O)c(C(=O)Nc2nsc3ccc([N+](=O)[O-])cc23)c1`, the growth is 54.9%.

In the case of `Cc1ccc(S(=O)(=O)Nc2cccc3[nH]c(C(F)(F)F)nc23)cc1`, the growth was 0.648% (active).

In the case of `CCOc1ccc(/C=N\N=C\c2ccc(OCC)cc2)cc1`, the growth is 76.6%.

In the case of `CC(=O)O[C@H]1[C@@H]2OC(=O)C(CSc3ccccc3)[C@@H]2C[C@H]2O[C@]2(C)CC/C=C(\C)CCC[C@@H]1C` (stereo not given in full), the growth is 25.8%.

In the case of `O=C1CCCCN1CCCCC#Cc1cccc(C#Cc2cccnc2)c1`, the growth is -23.2% (active).

Regarding `S=C=Nc1ccc(N2CCOCC2)cc1`, the growth is 103%.

As for `Clc1ncnc2scc(C3COc4ccccc4O3)c12` (stereo not given), the growth was 102%.

As for `COc1cc(-c2nn(-c3ccc(NC(=O)NCCNS(=O)(=O)c4ccc(F)cc4)cc3)cc2-c2ccncc2)ccc1Cl`, the growth is -9.47% (active).

Consider `NCCOc1ccccc1/C=C1\c2ccccc2-c2ccc([N+](=O)[O-])cc21`, for which the growth is -59.3% (active).

As to `Cc1ccc(-c2ccc(Nc3ccccc3)nn2)cc1S(N)(=O)=O`, the growth is 86.7%.

`CC(=Nc1ccc(N(C)C)cc1)c1ccccc1`: the growth is 26.1%.

Take `CSC1=C(N)C(=O)c2[nH]cc(CO)c2C1=N`: the growth was -28.1% (active).

Take `CCOC(=O)C1(C(=O)OCC)N=C(c2ccccc2)C=C1c1ccccc1`: the growth is 87.2%.

With `CCOC(=O)C(C#N)C1CCCCC1` (stereo not given), the growth is 67.5%.

In the case of `Nc1ccc(C2c3ccccc3Oc3ccccc32)cc1`, the growth was 115%.

With `O=C(CC12CC3CC(CC(C3)C1)C2)NCCOCCOCCOCCNC(=O)c1cc2c(o1)C(=O)c1ccccc1C2=O`, the growth was -7.22% (active).

With `COc1ccc(N2C(=O)CC(c3cc(OC)c(OC)c(OC)c3)C3C2=NC(=O)N3C)cc1` (stereo not given), the growth was 107%.
